# Assay outcomes as filed in PubChem BioAssay.
# HEK cytotox: Cytotoxic Profiling in HEK 293 Cell Line of Diverse Libraries Using Quantitative High-Throughput Screening. HEK 293 viability, ATP luminescence (CellTiter-Glo), 48-72 h. Potency, µM (top dose mostly 115 µM), without a hit: at the top dose activity change, negative = cytotoxicity, usual class: inhibitors. 6.6% of 94,000 active; further: on the % scale 0 is the no-effect control and ±100 the full control effect; nearly all actives have a fitted effect of over 60% in size
#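 HEK 293 cells seeded at 250 cells/well were exposed to compound for 48 or 72 hr at 37 degree Celsius. Viability taken as ATP content by CellTiter-Glo luminescence.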
# NPR1 antag: Natriuretic polypeptide receptor (hNpr1) antagonism - Primary qHTS; AID 1347048, 2019; HEK293 hNpr1 GloSensor cGMP, ANP-stimulated luminescence; Potency, µM (top dose mostly 46.3 µM), for the others: at the highest dose activity change, negative = inhibition, usual class: inhibitors; 1.6% of 76,000 active; calls by dose curve; further: on the % scale 0 is the no-effect control and ±100 the full control effect; nearly all actives have a fitted effect of over 60% in size
#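 Compound pre-incubated 30 min at room temperature on GloSensor-loaded HEK293 cells stably carrying hNpr1 and the pGS-40F cGMP biosensor. Stimulation uses hNppA at 0.1 nM final; luminescence is taken at baseline and 20 min post-agonist.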
# FLuc inh-1: Firefly luciferase inhibition profiling of diverse chemical library using quantitative high-throughput screening; Luciferin 4-monooxygenase (Photinus pyralis), P08659; purified P. pyralis luciferase, luminescence, biochemical; Potency, µM (top dose mostly 115 µM), usual class: inhibitors; 2.5% of 76,000 active; AID 1347043, 2019; further: on the % scale 0 is the no-effect control and ±100 the full control effect; nearly all actives have a fitted effect of over 65% in size
# Target sequence (P08659 whole entry, looked up): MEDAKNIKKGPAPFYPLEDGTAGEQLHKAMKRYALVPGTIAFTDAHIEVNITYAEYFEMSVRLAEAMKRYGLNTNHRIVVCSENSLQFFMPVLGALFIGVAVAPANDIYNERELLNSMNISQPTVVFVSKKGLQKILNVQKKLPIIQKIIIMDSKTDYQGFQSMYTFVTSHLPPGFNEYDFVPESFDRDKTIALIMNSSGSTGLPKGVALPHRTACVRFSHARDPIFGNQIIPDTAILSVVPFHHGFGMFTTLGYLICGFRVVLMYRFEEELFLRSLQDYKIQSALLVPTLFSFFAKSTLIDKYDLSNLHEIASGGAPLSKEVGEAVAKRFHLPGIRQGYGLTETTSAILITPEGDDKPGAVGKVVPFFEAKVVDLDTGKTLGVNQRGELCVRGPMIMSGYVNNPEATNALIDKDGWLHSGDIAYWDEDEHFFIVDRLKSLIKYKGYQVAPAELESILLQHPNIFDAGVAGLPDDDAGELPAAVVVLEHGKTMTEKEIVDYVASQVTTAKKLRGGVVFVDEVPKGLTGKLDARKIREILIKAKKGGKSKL
#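 FLuc 10nM, D-luciferin 10uM, ATP 10uM, Mg acetate 10mM, Tris acetate pH 7.5, Tween/BSA; cpd qHTS; enzyme added last; CCD luminescence.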
# 3T3 cytotox: Cytotoxic Profiling in NIH 3T3 Cell Line of Diverse Libraries Using Quantitative High-Throughput Screening; NIH 3T3 viability, CellTiter-Glo ATP luminescence, 48-72 h; Potency, µM (titrated, usually from 96.7 µM), without a hit: at the highest dose activity change, negative = cytotoxicity, most hits filed as inhibitors; 4.3% of 94,000 active; AID 1345082, 2018; further: on the % scale 0 is the no-effect control and ±100 the full control effect; nearly all actives have a fitted effect of over 55% in size
#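 ATP-dependent luminescence (CellTiter-Glo) served as the viability signal for NIH 3T3 cells treated with compound for 48 or 72 hr at 37 °C.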
# FLuc SDR no ATP: Firefly luciferase (FLuc-C-HiBiT) SDR gain of signal screen - without ATP; AID 1963318, 2024; 7.8% of 1,300 active; Potency, µM (titrated, usually from 32.7 µM), for inactives: at the top dose activation (signal gain), actives largely listed as activators; Purified FLuc-C-HiBiT, Nano-Glo HiBiT luminescence, no ATP; shares compounds with FLuc inh-1; further: nearly all actives have a fitted effect of over 55% in size
# FLuc SDR ATP: Firefly luciferase (FLuc-C-HiBiT) SDR gain of signal screen - plus ATP. purified FLuc-C-HiBiT + ATP, HiBiT complementation luminescence. Potency, µM (titrated, usually from 32.7 µM), inactives show top-dose activation (gain of signal), hits mostly activators. 8.7% of 1,300 active. shares compounds with FLuc inh-1;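 further: signal reports ligand binding via conformational change of the enzyme rather than luciferase catalysis; % of control where 0% means no effect; nearly all actives have a fitted effect of over 55% in size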
# FLuc inh-2: Firefly luciferase (FLuc-C-HiBiT) enzymatic inhibition screen - Functional assay | 42% of 1,300 active | AID 1963320, 2024 | shares compounds with FLuc inh-1 | purified FLuc-C-HiBiT enzyme, luciferin luminescence | Potency, µM (top dose mostly 32.7 µM), inactives show at the highest dose activity change, negative = inhibition, hits mostly inhibitors; further: on the % scale 0 is the no-effect control and ±100 the full control effect; nearly all actives have a fitted effect of over 70% in size
# An asterisk follows results filed as active; i = inactive; ? = inconclusive; . = not tested or not shown; [ ] = remark or other dose. Shown are actives, neighbours in structure and some others; about 11% of the full set was active somewhere. Unless noted, the call rests on the fitted dose curve; in most records, active means well fitted curve in the direction sought with a large enough effect; inconclusive means small, poorly fitted or top-dose-only effect, or another doubt; inactive means no such curve, though single readings can be large; an effect the other way counts as inactive or inconclusive. Potency means the concentration at half of the fitted maximal effect.
SMILES,HEK cytotox,NPR1 antag,FLuc inh-1,3T3 cytotox,FLuc SDR no ATP,FLuc SDR ATP,FLuc inh-2
COc1cc(F)ccc1-c1cnc2n[nH]c(-c3sccc3C)c2n1,44.7µM*,-10.1%[70.6 µM],i,?,.,.,.
OCC1(CC2CC2)CCCN(c2nc(-c3ccccc3)no2)C1 (centres undefined),?,-3.5%,14.1µM*,?,10.9%,12.5%,-12.2%
N#Cc1cccc(-c2cn3c(n2)N(C(=O)Cc2cccs2)CCC3)c1,-29.1%,-14.4%,i,-24.0%,.,.,.
COc1ccc(-c2nc3ccccc3s2)cc1NC(C)=O,.,.,.,.,15.3%,15.4%,?
CNC(=O)c1cc2cc(-c3c(C)noc3C)nc(-c3cccc(OC)c3OC)c2o1,?,4.7%[70.6 µM],i,?,.,.,.
COc1ccccc1OC(C)C(=O)Nc1cccc(-c2nc3ccccc3s2)c1 (centres undefined),.,.,.,.,9.8%,7.3%,?
Cc1[nH]ncc1CNC(=O)CCC[C@H]1NC[C@@H]2C[C@H]1CN(Cc1ccccc1)C2,8.2%,-8.7%,i,i,.,.,.
O=C(Nc1cnc(-c2ccccc2)nc1)C1CCCCC1,-9.3%,?,1µM*,i,?,?,1.97µM*
CC1(COCC2CC2)COc2ccc(C(=O)N3CCOCC3c3cccc(F)c3)cc2N1 (centres undefined),?,1.3%[70.6 µM],i,?,.,.,.
CCOC(=O)C1(Cc2ccccc2F)CCCNC1 (centres undefined),i,-7.1%,i,?,.,.,.
Cc1cccc(C(=O)Nc2ccc(-c3nc4ccccc4s3)cc2Cl)c1,.,.,.,.,12.8%,8.0%,-1.3%
CC1(NC(=O)C2CC2)CN(Cc2nc(-c3cccc(F)c3)cs2)C1,?,25.1µM*,2.82µM*,-19.8%[138 µM],?,18.9%[49.3 µM],?
Cc1noc2c(NCCN(C)C)cc(-c3cccc(C(F)(F)F)c3)nc12,31.6µM*,4.9%[70.6 µM],i,31.6µM*,.,.,.
O=C(NCCc1ccccc1Cl)c1ccc2c(c1)nc1n2CCOC1,.,.,.,.,?,?,7µM*
Cc1nn2c(c1-c1ccccc1C(C)C)N(C(=O)c1ccnn1C)CCC2,?,-7.3%[70.6 µM],i,?,.,.,.
COc1ccccc1-c1ccc(C(=O)N2CCC(NC(=O)c3ccc(F)cc3)CC2)cc1,-12.4%,.,.,-5.9%,.,.,.
Cc1nn(-c2ccccc2)c2c1C(C(C)C)N(C1CN(C(=O)N(C)C)C1)C2=O (centres undefined),?,.,.,-25.9%,.,.,.
CC(=O)Nc1cccc(-c2ccnc(-c3nnc(C)n3CCc3ccccc3)c2)c1,?,4.3%[70.6 µM],i,-11.2%[138 µM],.,.,.
O=C(NCc1ccc2c(c1)OCO2)c1nc2cccnc2n(Cc2ccccc2)c1=O,79.4µM*,.,.,?,.,.,.
CCN1CCN(C(=O)c2cc(-c3ccc(C)cc3)cn2CC)CC1,?,1.2%,i,?,.,.,.
O=C1c2cnc(-c3cccc(CO)c3)nc2OCCN1c1ccccc1,39.8µM*,?,3.16µM*,39.8µM*,20.2µM*,?,11.4µM*
CCOc1ccc(C(=O)Nc2ccc(-c3nc4ccccc4s3)cc2)cc1[N+](=O)[O-],.,.,.,.,13.2%,8.5%,0.2%
COCc1ccc2c(c1)c(OC(C)(C)C(=O)NCCN1CCOCC1)nn2Cc1ccccc1,?,1.6%,i,?,.,.,.
O=C(c1ccc(Cl)nc1)N1CCC(C(=O)N2CCC(N3Cc4cccn4C3=O)CC2)CC1,i,.,.,-7.2%,.,.,.
COc1ccccc1-n1c(=O)c(C(=O)N2CCN([S+](=O)([O-])c3cccc(C(F)(F)F)c3)CC2)nc2cccnc21,0.1%,.,.,?,.,.,.
SMILES,HEK cytotox,NPR1 antag,FLuc inh-1,3T3 cytotox,FLuc SDR no ATP,FLuc SDR ATP,FLuc inh-2
CNC(=O)CNC(=O)N1CCC(=O)N(C)c2ccccc2C(OC)C1 (centres undefined),-9.8%[57.5 µM],.,.,?,.,.,.
O=C(Nc1ccccc1)C1CCN(C(=O)c2ncn3c2COC(c2ccccc2)C3)CC1 (centres undefined),-29.7%,?,2µM*,i,15.5%,1.57µM*,1.57µM*
C#CCn1c(/C=C/c2ccc(Cl)cc2)nc2ccccc21,.,.,.,.,3.94µM*,?,0.624µM*
O=C(CN1C(=O)NC(c2ccc(Cl)cc2)C2=C1COC2=O)Nc1ccccc1 (centres undefined),?,-14.6%,i,?,.,.,.
Brc1ccc(-c2cn3cc(Cc4ccccc4)sc3n2)cc1,.,.,.,.,22.0%,15.2%,?
Cc1c(-c2ccccc2)[nH]c2c(CNC(=O)C3=NN(C)C(=O)CC3)cc(Cl)cc12,44.7µM*,-28.8%,3.98µM*,44.7µM*,12.1%,8.9%,?
Cc1cn2c(=O)cc(COC(=O)c3cccc(NC(=O)COc4ccccc4Cl)c3)nc2s1,.,.,.,.,12.9%,9.89µM*,7µM*
Cc1ccc(-c2cc(N3CCC(CNC(=O)c4ccc5nc[nH]c5c4)CC3)n[nH]2)cc1,?,-24.7%,14.1µM*,?,19.7%,14.8%,?
COc1ccc(-c2ncc3c(n2)OCCN(c2ccccc2)C3=O)cc1F,-26.7%[172 µM],15.8µM*,0.708µM*,?,?,?,3.21µM*
CC(C)NC(=O)c1cc(-c2ccc(S(C)(=O)=O)cc2)nc2c1cnn2C,-7.1%,.,.,-20.5%,.,.,.
COc1ccc(-c2nc(C)c(CCNC(=O)c3c(F)cccc3F)s2)cc1,.,.,.,.,17.1%,15.4%,-19.6%
O=C1Cc2c(-c3ccccc3)n[nH]c2CN1CCc1ccncc1,2.8%[172 µM],-2.0%[70.6 µM],i,?,.,.,.
CC(C)c1ccc(C(=O)Nc2ccc(-c3nc4ccccc4s3)c(Cl)c2)cc1,.,.,.,.,11.9%,7.2%,-8.8%
Cc1ccc2nc([C@H]3CCN(C(C)C)C3)[nH]c2c1,?,28.2µM*,7.94µM*,-25.4%[174 µM],17.2%[65.7 µM],16.3%[65.7 µM],?
CN1Cc2nc(-c3cnn(C)c3)ccc2OCC1=O,-1.8%[230 µM],5.0%[70.6 µM],i,?,.,.,.
